From PubChem BioAssay (NCI)
Compounds without any hit were thinned out: in the full panel of roughly 83,000, 20% have a hit.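 Cells were grown in 96-well plates and exposed to the test compound at a single concentration for 48 hours; results are reported as percent growth, with values below 10 considered active.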 A number with no mark means an inactive call. Calls of active or inactive are those of the source.

These molecules were tested on HT29 colon (assay: NCI-60 one-dose screen, 48 h (100 = growth as untreated, 0 = no growth, -100 = all killed)). Conditions: 10 µM unless noted.
Protocol: Growth inhibition of the HT29 human tumor cell line is measured as a screen for anti-cancer activity. Cells are grown in 96 well plates and exposed to the test compound for 48 hours. Compounds are tested at a single concentration, which is 10^-5 M for most compounds. The reported endpoint is percent growth (GI% or GIPRCNT), where numbers from 0 - 100% represent growth inhibition, and numbers from -100% - 0 represent cell death. For example, a value of 40 represents 60% growth inhibition. A value of 0 means no net growth occurred over the course of the experiment. A value of -40 indicates 40% of cells at the beginning of the experiment died by the end of the experiment. A value of -100 means all cells are dead at the end of the experiment.
NCI-60 Human Tumor Cell Lines Screen was performed using the standard one-dose NCI protocol, which is described in more detail at https://dtp.cancer.gov/discovery_development/nci-60/default.htm.
Compounds with GIPRCNT values below 10 were considered active. Activity score was based on GIPRCNT using the following formula: […]
Score is 0 for GIPRCNT values of 100 or above, 50 for GIPRCNT values of 0, and 100 for GIPRCNT values of -100.
For CCn1c2ccccc2c2cc(C(=O)c3cccc4c3CCCN4)ccc21, the growth was 113%.
With Nc1c(F)cc(-c2nc3cc(F)ccc3[se]2)cc1F the growth was 46.4%.
In the case of O=C(CC1(O)C(=O)N(Cc2ccccc2)c2ccc(Br)cc21)c1ccc(C(=O)NCC2CCC3(CC2)OOC2(CCCCC2)OO3)cc1 (stereo not given), the growth is reported as -65.5% (active).
Molecule CC(C)OC(=O)[C@H](C)NP(=O)(Oc1ccccc1)C1CCCN(O)C1=O (stereo not given in full) has a growth of 91.7%.
CC(=O)OC1CCC2(C)C(CCC3C2CC(=O)C2(C)C3CC(Sc3ccc(N(CCCl)CCCl)cc3)C2C(C)=O)C1 (stereo not given) was tested, and the growth was 11.9%.
In the case of O=NN1CCCc2cccc(O)c21, the growth is reported as 94.6%.
COc1cc(C=C2c3ccccc3C(=O)c3ccccc32)ccc1OCCCCOc1cc2c(cc1OC)C(=O)N1CCCC1C=N2 (stereo not given) was tested, and the growth was -64.6% (active).
With Nc1ccc(-c2nc3cc(F)ccc3[se]2)cc1F the growth was 61%.
O=C([O][Hg][CH2]C1OCCOC1[CH2][Hg][O]C(=O)c1ccccc1)c1ccccc1 (stereo not given) showed a growth of 83.6%.
With O=[N+]([O-])c1cnc[nH]1 the growth was 95.1%.
CC(C)(NC(=O)O[C@@H]1CN2CCC1CC2)c1csc(-c2ccc(F)cc2)n1 showed a growth of 104%.
CCn1cnc2c(Nc3cccc(Cl)c3)nc(N[C@@H]3CCCC[C@@H]3N)nc21 was tested, and the growth was -4.11% (active).
With C/C1=C/C(=O)O[C@@H]2C[C@@H](CC[C@H](C)/C=C\C=C\CC1)O[C@@](O)([C@@H]1CSC(=O)N1CO)C2 the growth was 8.8% (active).
CSc1nc(Cl)cc(N2CC2)n1 was tested, and the growth was 112%.
Cc1c(NS(=O)(=O)c2ccccc2)ccc([N+](=O)[O-])c1Cl showed a growth of 76.4%.
For Cn1cc(-c2csc(-c3cn(CCCCN4CCCCC4)c4ccc(F)cc34)n2)c2cccnc21, the growth was -73.5% (active).
COC(=O)C1OC(Oc2ccc(N(CCCl)CCCl)cc2)C(OC(C)=O)C(OC(C)=O)C1OC(C)=O (stereo not given) showed a growth of 80.7%.
COC1CC2c3ccccc3C1C(C)=[N+]2C (stereo not given) was tested, and the growth was 96.6%.
For COC(=O)[C@@H](C)C[C@H](Cc1ccccc1)NC(=O)c1nc([C@@H](C[C@H](C(C)C)N(C)C(=O)[C@@H](NC(=O)[C@H]2CCCN2C)C(C)C)OC(C)=O)sc1C, the growth was 2.1% (active).
With [Cl][Hg][c]1cc[c]([Hg][Cl])o1 the growth was 30.9%.
With Brc1ccc2c(c1)c(-c1nc(-c3c[nH]c4ncccc34)cs1)cn2CCN1CCCCC1 the growth was 27.4%.
With COC(=O)[C@@H](C)C[C@H](Cc1cn(C)c2ccccc12)NC(=O)c1csc([C@@H](C[C@H](C(C)C)N(C)C(=O)[C@@H](NC(=O)[C@H]2CCCCN2C)C(C)C)OC(C)=O)n1 the growth was 3.4% (active).
For COc1cc([C@@H]2c3cc4c(cc3[C@H](OC(C)=O)[C@H]3COC(=O)[C@@H]23)OCO4)cc(OC)c1OC, the growth was 1.62% (active).
For Oc1c(CCl)cc(Cl)cc1CCl, the growth was 104%.
Molecule O=C(c1cccc(O)c1O)c1cn(Cc2ccc(F)cc2)c2cccc(O)c12 has a growth of 94.5%.
COc1ccc(Nc2ccnc3cc(Cl)ccc23)cc1CN(CCCl)CCCl was tested, and the growth was 1.34% (active).
With C/C=C(\C)C(=O)O[C@@H]1C(O)[C@H]2OC(COC(=O)CCC(=O)CCCCCC[C@H](CCCCC)O[C@@H]3OC(C)[C@H](OC(C)=O)C(O)[C@H]3O2)[C@H]1OC(=O)/C=C/c1ccccc1 (stereo not given in full) the growth was 5.27% (active).
O=[N+]([O-])c1cc([N+](=O)[O-])c(Cl)cc1Cl was tested, and the growth was -53.3% (active).
CCOc1ccccc1C(=O)OCC(Cl)(Cl)Cl showed a growth of 96.4%.
CCNc1nc(Cl)nc(NCC)n1 showed a growth of 107%.
For O=C(CC1(O)C(=O)N(Cc2ccccc2)c2ccccc21)c1ccc(C(=O)NCC2CCC3(CC2)OOC2(CCCCC2)OO3)cc1 (stereo not given), the growth was -51.6% (active).
CCCCCCCCCCCCCC[P+](CCCCCC)(CCCCCC)CCCCCC was tested, and the growth was -58.2% (active).
Work on CCc1ccccc1[C@@H]1C[C@]2(C)CCO[C@@H]2OO1 yielded a growth of 98.4%.
COC(=O)[C@@]1(O)C[C@H]2O[C@]1(C)n1c3ccccc3c3c4c(c5c6ccccc6n2c5c31)C(=O)NC4 was tested, and the growth was -24.6% (active).
Molecule CCCCN1CCCC[C@@H]1C(=O)N[C@H](C(=O)N(C)[C@H](C[C@@H](OC(C)=O)c1nc(C(=O)NC2CCC(C(=O)OC)CC2)cs1)C(C)C)C(C)C (stereo not given in full) has a growth of 14.8%.
For CC[C@H](C)[C@H](NC(=O)C12C3C4C1C1C2C3C41NC(C)=O)C(=O)N(C)[C@H](C[C@@H](OC(C)=O)c1nc(C(=O)N[C@@H](Cc2ccccc2)C[C@H](C)C(=O)OC)cs1)C(C)C (stereo not given in full), the growth was 4.53% (active).
Work on O=[As](O)(O)c1ccccc1[As](=O)(O)O yielded a growth of 109%.
In the case of COc1ccc(C2=CC(c3ccc(OC)c(OC)c3)c3c(c4ccccc4oc3=O)O2)cc1OC (stereo not given), the growth is reported as 3.84% (active).
In the case of COc1cc(/C=C/[N+](=O)[O-])c([N+](=O)[O-])cc1OC, the growth is reported as -66% (active).
For COC(=O)[C@@H](C)C[C@H](Cc1ccccc1)NC(=O)c1nc([C@@H](C[C@H](C(C)C)N(C)C(=O)[C@@H](NC(=O)[C@H]2C[C@H](O)CCN2C)C(C)C)OC(C)=O)sc1C(C)C, the growth was -15.3% (active).
